Laboratory results published in PubChem BioAssay (EPA / NIEHS).
Results filed as inconclusive are left out. The source made the active and inactive calls. The calls were made as follows, unless noted: active = hit-call score of the fitted dose curve at least 0.9, where 1 is the maximum; inactive = score below 0.9.

Experiments:
[1] = ATG_TAL_CIS: Attagene CIS-FACTORIAL HepG2 Assay for human TAL Basal Promoter (AID 2282966); conditions: HepG2 Attagene cis-factorial TAL promoter reporter; actives raise or lower the signal;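 also: background control endpoint measuring basal TAL promoter reporter mRNA not a specific factor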
Outline: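 Fluorescence of labelled reporter cDNA fragments, resolved by capillary electrophoresis, gave the readout. Human HepG2 liver cells carried transiently transfected cis-element reporter units and were treated for 24 hours; activity was fitted bidirectionally against DMSO.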

[2] = ATG_TGFb_CIS: Attagene CIS-FACTORIAL HepG2 Assay for human Transforming Growth Factor (TGF) (AID 2282967); conditions: HepG2 Attagene CIS TGFb reporter, mRNA transcription; actives raise or lower the signal
Outline: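 After a 24-hour incubation with compound, transfected HepG2 cells were lysed for RNA; reporter cDNA was amplified, fluorescently end-labeled and separated by CE. DMSO served as baseline for bidirectional fits.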

[3] = ATG_VDRE_CIS: Attagene CIS-FACTORIAL HepG2 Assay for human Vitamin D Receptor Element (VDRE) (AID 2282968); conditions: HepG2 VDRE cis-reporter transcription, actives raise or lower the signal
Outline: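 HepG2 cells transiently transfected with cis-element reporter units, dosed 24 h; reporter mRNA measured by RT-PCR, 6-FAM labeling, HpaI digestion and capillary electrophoresis. Activity fitted bidirectionally against DMSO baseline.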

[4] = target: Nuclear receptor subfamily 1 group I member 3 (Homo sapiens) (UniProt Q14994); assay: ATG_CAR_TRANS: Attagene TRANS-FACTORIAL HepG2 Assay for human Constitutive Androstane Receptor (CAR) (AID 2282969; active = hit-call score of the fitted dose curve at least 0.9, where 1 is the maximum;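 also: activators raise reporter mRNA above DMSO so AC50 marks induction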); conditions: HepG2 Attagene TRANS-FACTORIAL CAR reporter
Nuclear receptor subfamily 1 group I member 3 (Homo sapiens), sequence (Q14994 whole entry, looked up, the tested form may be a part): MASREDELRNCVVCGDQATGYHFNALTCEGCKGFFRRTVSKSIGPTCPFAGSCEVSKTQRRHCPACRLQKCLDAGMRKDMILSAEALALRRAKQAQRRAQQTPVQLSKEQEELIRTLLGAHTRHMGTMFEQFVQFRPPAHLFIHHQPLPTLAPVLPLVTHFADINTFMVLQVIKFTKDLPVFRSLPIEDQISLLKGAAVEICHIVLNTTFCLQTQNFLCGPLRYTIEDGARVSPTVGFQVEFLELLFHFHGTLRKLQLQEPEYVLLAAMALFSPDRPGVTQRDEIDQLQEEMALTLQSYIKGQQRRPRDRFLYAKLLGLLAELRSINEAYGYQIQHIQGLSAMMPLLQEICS
Outline: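 HepG2 cells transiently transfected with multiplexed GAL4-UAS reporter units expressing chimeric NR-Gal4 proteins; compound exposure 24 h. Reporter mRNA measured by RT-PCR, 6-FAM labelling, HpaI digestion and capillary electrophoresis; gain-of-signal fitted against DMSO baseline.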

[5] = target: Estrogen receptor (Homo sapiens) (UniProt P03372); assay: ATG_ERa_TRANS: Attagene TRANS-FACTORIAL HepG2 Assay for human Estrogen Receptor alpha (ERa) (AID 2282970; active = hit-call score of the fitted dose curve at least 0.9, where 1 is the maximum); conditions: HepG2 Attagene TRANS ERa GAL4 reporter, mRNA
Estrogen receptor (Homo sapiens), sequence (P03372 whole entry, looked up, the tested form may be a part): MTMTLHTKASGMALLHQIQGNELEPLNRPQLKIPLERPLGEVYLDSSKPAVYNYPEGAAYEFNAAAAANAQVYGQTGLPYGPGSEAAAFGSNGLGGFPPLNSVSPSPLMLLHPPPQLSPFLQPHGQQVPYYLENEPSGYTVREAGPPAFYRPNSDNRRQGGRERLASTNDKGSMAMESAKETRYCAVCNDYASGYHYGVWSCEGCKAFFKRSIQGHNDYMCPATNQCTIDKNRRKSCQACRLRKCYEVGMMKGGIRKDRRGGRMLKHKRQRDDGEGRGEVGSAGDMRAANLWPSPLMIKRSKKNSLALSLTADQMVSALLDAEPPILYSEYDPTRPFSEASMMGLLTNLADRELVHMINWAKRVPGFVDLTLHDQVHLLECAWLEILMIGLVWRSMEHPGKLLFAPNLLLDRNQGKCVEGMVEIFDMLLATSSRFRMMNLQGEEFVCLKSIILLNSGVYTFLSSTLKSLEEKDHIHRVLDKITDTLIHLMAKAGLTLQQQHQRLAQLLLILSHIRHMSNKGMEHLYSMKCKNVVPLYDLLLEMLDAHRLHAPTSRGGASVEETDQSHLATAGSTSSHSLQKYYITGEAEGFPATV
Outline: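 Human liver HepG2, transient transfection of multiple GAL4-UAS reporter units; TRANS format (exogenous NR-Gal4 chimera). 24 h dosing. Readout: reporter mRNA, RT-PCR, 6-FAM primer extension, HpaI digest, capillary electrophoresis. Positive direction vs DMSO.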

[6] = target: X-box-binding protein 1 (Homo sapiens) (UniProt P17861); assay: ATG_Xbp1_CIS: Attagene CIS-FACTORIAL HepG2 Assay for human X-box Binding Protein 1 (XBP1) (AID 2282972); conditions: HepG2 XBP1 cis-element reporter, Attagene multiplex; actives raise or lower the signal
X-box-binding protein 1 (Homo sapiens), sequence (P17861 whole entry, looked up): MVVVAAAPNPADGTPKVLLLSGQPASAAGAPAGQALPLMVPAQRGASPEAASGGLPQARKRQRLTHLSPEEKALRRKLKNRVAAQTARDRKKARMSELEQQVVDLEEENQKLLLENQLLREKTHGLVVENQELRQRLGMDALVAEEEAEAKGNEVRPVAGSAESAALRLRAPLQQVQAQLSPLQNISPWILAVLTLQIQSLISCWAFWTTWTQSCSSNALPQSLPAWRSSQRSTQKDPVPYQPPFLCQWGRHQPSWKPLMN
Outline: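 HepG2, transient MRTU transfection (cis-promoter driven), 24 h compound exposure. Total RNA → oligo(dT) RT → PCR → 6-FAM labeling → HpaI cut → CE. Bidirectional fit vs DMSO.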

[7] = ATG_M_19_TRANS: Attagene TRANS-FACTORIAL HepG2 Assay for M19 Transcription Factor (Internal Marker) (AID 2282974; active = hit-call score of the fitted dose curve at least 0.9, where 1 is the maximum); conditions: HepG2 Attagene TRANS-FACTORIAL M19 internal marker reporter
Outline: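 Using RT-PCR and capillary electrophoresis, reporter mRNA from transiently transfected human HepG2 cells was quantified following 24 h exposure; activity was fitted in the positive direction against DMSO.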

[8] = target: Bile acid receptor (Homo sapiens) (UniProt Q96RI1); assay: ATG_FXR_TRANS: Attagene TRANS-FACTORIAL HepG2 Assay for Farnesoid X Receptor (FXR) (AID 2282979; active = hit-call score of the fitted dose curve at least 0.9, where 1 is the maximum;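 also: hits raise reporter mRNA above DMSO so AC50 marks FXR activation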); conditions: HepG2 Attagene TRANS FXR-GAL4 reporter transcription
Bile acid receptor (Homo sapiens), sequence (Q96RI1 whole entry, looked up, the tested form may be a part): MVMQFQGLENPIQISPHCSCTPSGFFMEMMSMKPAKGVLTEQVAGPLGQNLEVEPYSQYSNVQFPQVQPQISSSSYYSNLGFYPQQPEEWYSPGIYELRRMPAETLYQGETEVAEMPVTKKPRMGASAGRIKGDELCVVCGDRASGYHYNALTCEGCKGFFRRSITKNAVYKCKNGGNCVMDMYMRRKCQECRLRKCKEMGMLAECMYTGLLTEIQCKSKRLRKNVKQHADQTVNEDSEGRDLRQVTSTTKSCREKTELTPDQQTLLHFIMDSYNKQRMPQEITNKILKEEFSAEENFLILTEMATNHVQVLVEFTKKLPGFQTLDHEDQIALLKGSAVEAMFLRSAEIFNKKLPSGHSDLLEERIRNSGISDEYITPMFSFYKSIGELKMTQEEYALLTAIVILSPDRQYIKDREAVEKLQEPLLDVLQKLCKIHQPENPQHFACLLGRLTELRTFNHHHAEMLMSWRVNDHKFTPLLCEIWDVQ
Outline: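 Transient transfection of HepG2 with multiplexed GAL4-UAS reporter units; exogenous FXR-GAL4 chimera. Dose 24 h → TriZol RNA → oligo(dT) RT → PCR, 6-FAM primer extension, HpaI cut → CE. Gain vs DMSO.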

[9] = ATG_M_32_TRANS: Attagene TRANS-FACTORIAL HepG2 Assay for M32 Transcription Factor (Internal Marker) (AID 2282984; active = hit-call score of the fitted dose curve at least 0.9, where 1 is the maximum;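 also: transcript level of a background control reporter unit measured by RT-PCR and capillary electrophoresis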); conditions: HepG2 Attagene TRANS M32 internal marker reporter
Outline: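 HepG2 cells transiently transfected with multiple GAL4-UAS reporter transcription units, dosed for 24 hours; reporter mRNA quantified by RT-PCR, 6-FAM primer extension, HpaI digestion and capillary electrophoresis. Gain-of-signal fitted versus DMSO baseline; internal background-control marker.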

[10] = target: Transcriptional activator Myb (Homo sapiens) (UniProt P10242); assay: ATG_Myb_CIS: Attagene CIS-FACTORIAL HepG2 Assay for human Myeloblastosis (Myb) Proto-Oncogene Transcription Factor (AID 2282986); conditions: HepG2 Attagene CIS-FACTORIAL Myb reporter transcription; actives raise or lower the signal
Transcriptional activator Myb (Homo sapiens), sequence (P10242 whole entry, looked up): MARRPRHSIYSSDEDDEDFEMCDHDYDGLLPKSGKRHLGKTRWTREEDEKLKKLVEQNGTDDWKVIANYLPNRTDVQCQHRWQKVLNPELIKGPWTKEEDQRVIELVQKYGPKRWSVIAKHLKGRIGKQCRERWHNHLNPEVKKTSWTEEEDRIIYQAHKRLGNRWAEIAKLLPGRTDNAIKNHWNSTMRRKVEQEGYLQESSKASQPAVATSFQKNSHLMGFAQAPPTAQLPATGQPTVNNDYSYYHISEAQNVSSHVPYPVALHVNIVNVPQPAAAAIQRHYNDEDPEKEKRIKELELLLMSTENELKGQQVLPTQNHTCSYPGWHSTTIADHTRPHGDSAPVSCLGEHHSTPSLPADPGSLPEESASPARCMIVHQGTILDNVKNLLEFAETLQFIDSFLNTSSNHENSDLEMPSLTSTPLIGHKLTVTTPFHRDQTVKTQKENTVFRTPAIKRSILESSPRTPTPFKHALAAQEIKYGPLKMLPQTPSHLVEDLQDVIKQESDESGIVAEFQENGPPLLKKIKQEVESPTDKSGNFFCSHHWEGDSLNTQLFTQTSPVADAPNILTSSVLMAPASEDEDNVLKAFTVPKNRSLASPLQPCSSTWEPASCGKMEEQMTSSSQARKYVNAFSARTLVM
Outline: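 In this HepG2 transient-transfection format, cis-regulated reporter mRNA is quantified 24 h post-dosing by RT-PCR with capillary electrophoresis, fitted bidirectionally to DMSO baseline.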

[11] = target: Nuclear respiratory factor 1 (Homo sapiens) (UniProt Q16656); assay: ATG_NRF1_CIS: Attagene CIS-FACTORIAL HepG2 Assay for human Nuclear Respiratory Factor 1 (NRF1) Orphan Gene (AID 2282987); conditions: HepG2 NRF1 cis-element reporter, Attagene multiplex; actives raise or lower the signal
Nuclear respiratory factor 1 (Homo sapiens), sequence (Q16656 whole entry, looked up): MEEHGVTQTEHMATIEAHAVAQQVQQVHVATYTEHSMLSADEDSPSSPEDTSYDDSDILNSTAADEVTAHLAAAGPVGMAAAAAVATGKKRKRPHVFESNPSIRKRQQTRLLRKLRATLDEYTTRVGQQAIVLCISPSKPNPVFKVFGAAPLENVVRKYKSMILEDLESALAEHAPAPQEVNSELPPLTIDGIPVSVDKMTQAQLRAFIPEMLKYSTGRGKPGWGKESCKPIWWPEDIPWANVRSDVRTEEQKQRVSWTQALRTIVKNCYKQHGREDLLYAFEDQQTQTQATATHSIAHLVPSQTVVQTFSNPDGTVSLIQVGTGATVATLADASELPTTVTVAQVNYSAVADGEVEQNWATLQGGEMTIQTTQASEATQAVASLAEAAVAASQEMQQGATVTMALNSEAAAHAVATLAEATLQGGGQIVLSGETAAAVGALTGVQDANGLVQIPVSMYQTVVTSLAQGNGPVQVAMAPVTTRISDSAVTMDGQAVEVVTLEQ
Outline: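 Using DMSO as baseline, gain- or loss-of-signal was fitted for reporter mRNA levels in HepG2 cells transiently transfected with cis-regulated reporter units. Samples were taken 24 h after dosing and read by RT-PCR with capillary electrophoresis.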

[12] = target: Steroid hormone receptor ERR1 (Homo sapiens) (UniProt P11474); assay: ATG_ERRa_TRANS: Attagene TRANS-FACTORIAL HepG2 Assay for human Estrogen-Related Receptor alpha (ERRa) (AID 2282971; active = hit-call score of the fitted dose curve at least 0.9, where 1 is the maximum); conditions: HepG2 Attagene TRANS reporter, ERRa transactivation
Steroid hormone receptor ERR1 (Homo sapiens), sequence (P11474 whole entry, looked up, the tested form may be a part): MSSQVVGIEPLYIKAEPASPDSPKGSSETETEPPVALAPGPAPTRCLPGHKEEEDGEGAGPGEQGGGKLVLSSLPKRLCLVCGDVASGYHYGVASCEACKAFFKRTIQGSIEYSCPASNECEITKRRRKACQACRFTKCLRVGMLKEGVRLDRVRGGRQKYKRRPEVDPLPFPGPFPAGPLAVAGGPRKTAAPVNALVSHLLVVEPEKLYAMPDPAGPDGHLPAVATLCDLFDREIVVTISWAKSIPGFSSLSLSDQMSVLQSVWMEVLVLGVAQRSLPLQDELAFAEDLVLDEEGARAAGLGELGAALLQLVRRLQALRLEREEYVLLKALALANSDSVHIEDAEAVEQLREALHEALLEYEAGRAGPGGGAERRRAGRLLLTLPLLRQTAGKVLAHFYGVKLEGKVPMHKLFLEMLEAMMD
Outline: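 Reporter transcript induction was quantified by RT-PCR and capillary electrophoresis of FAM-labelled, HpaI-cut products after 24 h treatment of HepG2 cells carrying transiently transfected GAL4-UAS reporter units and an exogenous ERRa-Gal4 fusion; activity scored as increase over DMSO.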

[13] = ATG_GAL4_TRANS: Attagene TRANS-FACTORIAL HepG2 Assay for GAL4 (Internal Marker) (AID 2282976; active = hit-call score of the fitted dose curve at least 0.9, where 1 is the maximum); conditions: HepG2 Attagene TRANS GAL4 internal marker reporter
Outline: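 First, HepG2 cells were transfected with reporter units under GAL4-UAS control. Next, they were treated with chemical for 24 h. Finally, RNA was reverse-transcribed, PCR-amplified, FAM-labelled and resolved by capillary electrophoresis, with induction scored against DMSO.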

[14] = target: Estrogen-related receptor gamma (Homo sapiens) (UniProt P62508); assay: ATG_ERRg_TRANS: Attagene TRANS-FACTORIAL HepG2 Assay for human Estrogen-Related Receptor gamma (ERRg) (AID 2282977; active = hit-call score of the fitted dose curve at least 0.9, where 1 is the maximum;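 also: hits increase reporter signal over DMSO so potencies reflect activators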); conditions: HepG2 Attagene TRANS reporter, ERRg transactivation
Estrogen-related receptor gamma (Homo sapiens), sequence (P62508 whole entry, looked up, the tested form may be a part): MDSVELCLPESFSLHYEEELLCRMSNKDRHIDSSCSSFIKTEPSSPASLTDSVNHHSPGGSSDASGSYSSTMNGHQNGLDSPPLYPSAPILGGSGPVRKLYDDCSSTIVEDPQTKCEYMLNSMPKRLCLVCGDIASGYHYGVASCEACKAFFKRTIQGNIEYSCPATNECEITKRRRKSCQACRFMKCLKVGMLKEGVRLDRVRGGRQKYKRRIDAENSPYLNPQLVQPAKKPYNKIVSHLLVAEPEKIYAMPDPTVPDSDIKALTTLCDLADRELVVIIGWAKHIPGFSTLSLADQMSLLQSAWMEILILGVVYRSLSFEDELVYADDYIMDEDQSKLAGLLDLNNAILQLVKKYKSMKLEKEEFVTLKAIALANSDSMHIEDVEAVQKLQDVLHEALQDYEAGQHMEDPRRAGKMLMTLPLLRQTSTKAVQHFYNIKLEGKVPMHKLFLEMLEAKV
Outline: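 HepG2 cells transiently transfected with multiplexed GAL4-UAS reporter units and chimeric NR-Gal4 constructs were exposed to test chemicals for 24 h. Reporter mRNA was measured by RT-PCR, 6-FAM primer extension, HpaI digestion and capillary electrophoresis; gain-of-signal versus DMSO.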

[15] = target: Oxysterols receptor LXR-alpha (Homo sapiens) (UniProt Q13133); assay: ATG_LXRa_TRANS: Attagene TRANS-FACTORIAL HepG2 Assay for human Liver X Receptor alpha (LXRa) (AID 2282980; active = hit-call score of the fitted dose curve at least 0.9, where 1 is the maximum); conditions: HepG2 Attagene TRANS reporter, LXRa transactivation
Oxysterols receptor LXR-alpha (Homo sapiens), sequence (Q13133 whole entry, looked up, the tested form may be a part): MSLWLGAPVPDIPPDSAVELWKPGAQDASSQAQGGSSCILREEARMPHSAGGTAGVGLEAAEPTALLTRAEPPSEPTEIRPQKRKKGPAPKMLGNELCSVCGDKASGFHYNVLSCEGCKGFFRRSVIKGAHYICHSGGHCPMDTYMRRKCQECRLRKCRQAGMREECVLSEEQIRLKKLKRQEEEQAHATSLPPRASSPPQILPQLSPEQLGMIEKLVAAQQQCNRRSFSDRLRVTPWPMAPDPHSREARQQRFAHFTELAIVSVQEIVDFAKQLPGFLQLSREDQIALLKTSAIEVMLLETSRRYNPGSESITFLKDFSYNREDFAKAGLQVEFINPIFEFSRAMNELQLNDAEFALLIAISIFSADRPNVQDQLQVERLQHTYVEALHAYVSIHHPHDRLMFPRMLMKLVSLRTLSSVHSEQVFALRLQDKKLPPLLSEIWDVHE
Outline: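 Transfect HepG2 with GAL4-UAS multiplex reporter constructs (TRANS format, chimeric receptor-GAL4); treat 24 h; extract RNA, reverse-transcribe, PCR-amplify, FAM-label, HpaI-digest; resolve fragments by capillary electrophoresis. Upward response vs DMSO.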

[16] = target: Oxysterols receptor LXR-beta (Homo sapiens) (UniProt P55055); assay: ATG_LXRb_TRANS: Attagene TRANS-FACTORIAL HepG2 Assay for human Liver X Receptor beta (LXRb) (AID 2282981; active = hit-call score of the fitted dose curve at least 0.9, where 1 is the maximum); conditions: HepG2 Attagene TRANS GAL4-LXRb reporter, mRNA
Oxysterols receptor LXR-beta (Homo sapiens), sequence (P55055 whole entry, looked up, the tested form may be a part): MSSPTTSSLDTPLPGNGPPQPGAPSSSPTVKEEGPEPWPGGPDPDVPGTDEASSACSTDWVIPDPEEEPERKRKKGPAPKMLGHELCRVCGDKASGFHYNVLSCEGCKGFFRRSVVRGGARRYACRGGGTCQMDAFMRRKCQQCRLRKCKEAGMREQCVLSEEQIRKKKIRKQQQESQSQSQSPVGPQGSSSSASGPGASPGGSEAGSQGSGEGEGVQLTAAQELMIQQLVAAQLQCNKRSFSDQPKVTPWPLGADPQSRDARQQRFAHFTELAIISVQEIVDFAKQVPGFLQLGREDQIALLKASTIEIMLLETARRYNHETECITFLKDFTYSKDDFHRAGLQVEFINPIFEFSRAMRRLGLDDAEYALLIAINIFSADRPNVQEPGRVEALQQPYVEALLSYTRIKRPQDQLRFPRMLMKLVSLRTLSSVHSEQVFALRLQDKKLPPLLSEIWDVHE
Outline: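 HepG2 cells transiently transfected with multiple reporter transcription units carrying chimeric NR-Gal4 proteins acting on GAL4-UAS reporters; compound exposure 24 h. Reporter mRNA quantified by RT-PCR, 6-FAM labelling, HpaI digestion and capillary electrophoresis; gain of signal versus DMSO.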

[17] = ATG_M_06_TRANS: Attagene TRANS-FACTORIAL HepG2 Assay for M06 Transcription Factor (Internal Marker) (AID 2282983; active = hit-call score of the fitted dose curve at least 0.9, where 1 is the maximum;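 also: reporter transcript level by RT-PCR then capillary electrophoresis fluorescence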); conditions: HepG2 Attagene TRANS M06 internal marker reporter
Outline: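 Transfect HepG2 with MRTUs → dose compounds 24 h → isolate RNA, oligo(dT) RT → PCR with reporter primers → 6-FAM primer extension → HpaI digest → CE fragment analysis. Positive direction vs DMSO.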

[18] = target: Hepatocyte nuclear factor 4-alpha (Homo sapiens) (UniProt P41235); assay: ATG_HNF4a_TRANS: Attagene TRANS-FACTORIAL HepG2 Assay for human Hepatocyte Nuclear Factor 4 alpha (HNF4a) (AID 2282982; active = hit-call score of the fitted dose curve at least 0.9, where 1 is the maximum); conditions: HepG2 HNF4a transactivation reporter, mRNA readout
Outline: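 HepG2 cells transiently transfected with multiplexed GAL4-UAS reporter units responsive to chimeric NR-GAL4 proteins; compound exposure 24 h. Reporter mRNA quantified by RT-PCR, 6-FAM labelling, HpaI digestion and capillary electrophoresis; gain of signal versus DMSO baseline.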

[19] = target: Nuclear receptor subfamily 4 group A member 2 (Homo sapiens) (UniProt P43354); assay: ATG_NURR1_TRANS: Attagene TRANS-FACTORIAL HepG2 Assay for human Nuclear Receptor Related Protein 1 (NURR1) (AID 2282985; active = hit-call score of the fitted dose curve at least 0.9, where 1 is the maximum); conditions: HepG2 Attagene TRANS reporter, mRNA readout
Outline: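 HepG2 cells transiently transfected with GAL4-UAS reporter units and chimeric NR-Gal4 constructs; chemical exposure 24 h. Reporter mRNA quantified by RT-PCR, fluorescent labelling and capillary electrophoresis; gain of signal fitted relative to DMSO baseline.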

Cc1c(C)c2c(c(C)c1O)CCC(C)(COc1ccc(CC3SC(=O)NC3=O)cc1)O2 (stereo not given)
outcome [1]: inactive | outcome [2]: inactive | AC50 [3]: 13.9 µM (active) | outcome [4]: inactive | outcome [5]: inactive | outcome [6]: inactive | outcome [7]: inactive | AC50 [8]: 17.4 µM (active) | outcome [9]: inactive | outcome [10]: inactive | outcome [11]: inactive

O=C(N[C@@H](c1ccccc1)[C@@H]1CCCCN1)c1cccc(C(F)(F)F)c1Cl
outcome [1]: inactive | outcome [2]: inactive | AC50 [3]: 20.4 µM (active) | outcome [5]: inactive | outcome [12]: inactive | AC50 [6]: 33 µM (active) | outcome [13]: inactive | outcome [14]: inactive | outcome [8]: inactive | outcome [15]: inactive | outcome [16]: inactive | outcome [17]: inactive | outcome [10]: inactive | AC50 [11]: 56.9 µM (active)

CCCC(=O)O
outcome [1]: inactive | outcome [2]: inactive | outcome [3]: inactive | outcome [4]: inactive | outcome [12]: inactive | outcome [6]: inactive | outcome [7]: inactive | outcome [14]: inactive | outcome [18]: inactive | outcome [10]: inactive | outcome [11]: inactive

CCCC[C@H]1CN(CC2CCOCC2)C(=O)OC12CCN(C1(C)CCN(C(=O)c3c(C)ncnc3C)CC1)CC2
outcome [1]: inactive | outcome [2]: inactive | outcome [3]: inactive | outcome [4]: inactive | outcome [12]: inactive | outcome [6]: inactive | outcome [7]: inactive | outcome [15]: inactive | outcome [16]: inactive | outcome [9]: inactive | outcome [10]: inactive | outcome [11]: inactive

NCCOCCOCCN
outcome [1]: inactive | outcome [2]: inactive | outcome [3]: inactive | outcome [4]: inactive | outcome [6]: inactive | outcome [7]: inactive | outcome [16]: inactive | outcome [17]: inactive | outcome [9]: inactive | outcome [19]: inactive | outcome [10]: inactive | outcome [11]: inactive
